# Measured values: PubChem BioAssay AID2314 (National Center for Advancing Translational Sciences (NCATS), 2010)
# Screen size: about 300,000 compounds; about 37,000 (12%) were called active. Only a selection was taken, and actives are over-represented in it overall. Unmarked numbers belong to inactive results. No stated cut-off is given here; in the data, active means max response mostly above about 13% (no sharp cut-off); inactive means mostly below about 14%.
# Assay: Cycloheximide Counterscreen for Small Molecule Inhibitors of Shiga Toxin; further: read at 38.3 µM for the half of the compounds with a filed dose; 0% is about no effect
# Conditions: cell reporter, cycloheximide protein synthesis inhibition counterscreen; hits give high values
row,SMILES,max response
1,CCOc1ccc2nc(NC(=O)CSc3nc4c(c(=O)n(C)c(=O)n4C)n3CC)sc2c1,-6.89%
2,CCOC(=O)C1(Cc2ccccc2C(F)(F)F)CCN(C(=O)c2cc(C)n(C)n2)CC1,31.4% (active)
3,O=C1C2C(c3ccccc3)CC=CC2C(c2ccoc2)N1Cc1ccccc1 (centres undefined),0.409%
4,Cc1ccc(C)c(S(=O)(=O)N2CCN(CC(=O)Nc3ccc([N+](=O)[O-])cc3)CC2)c1,-0.724%
5,CC(C)C(C)NC(=O)COc1nc2ccccc2nc1N(C)C1CCCCC1 (centres undefined),-4.63%
6,CC(=O)Nc1ccc(NC(=O)[C@@H](NC(=O)c2cccc(C)c2)C(C)C)cc1,-5.14%
7,Cc1ccc(S(=O)(=O)N2CCN(C)CC2)cc1,1.47%
8,CCOC(=O)C1CCN(C(=O)C2CCCN(S(=O)(=O)c3ccc(OC)c(Cl)c3)C2)CC1 (centres undefined),-4.35%
9,O=C(c1ccc[nH]c1=S)N1CCN(S(=O)(=O)c2ccc(Br)cc2Cl)CC1,-2.01%
10,Cc1ccc(/C=N/NC(=O)CSc2ccccn2)o1,17.1%
11,CC(C)Cc1nc(Nc2ccc(S(=O)(=O)N3CCCC3)cc2)c2nnn(Cc3ccccc3)c2n1,-1.7%
12,O=C(O)CCc1nc2cc(Cl)ccc2n(Cc2ccccc2)c1=O,-1.53%
13,CN1C(=O)/C(=C/c2ccc(C(=O)NC3CCCC3)cc2)Oc2ccccc21,7.07%
14,COCc1ccc(C(=O)NC2CC(C)(C)Cc3c2cnn3-c2ccc(C)cc2)o1 (centres undefined),4.44%
15,Cc1ccc2c(c1)N(CC(=O)N1CCC(C)CC1)C(=O)c1cccnc1O2,-1.05%
16,CCN(CC)CCCNC(=O)c1c(O)c2cc(F)cc3c2n(c1=O)C(C)CC3 (centres undefined),-7.23%
17,Cc1ccc(OCCOc2cccc(/C=N/NC(N)=O)c2)cc1,15.2% (active)
18,Oc1ccc(/C=N/NC2=NCCCCC2)c(O)c1,42% (active)
19,O=C(Nc1ccccc1F)c1ccccc1-c1ccc(C(F)(F)F)cc1,-2.22%
20,O=C(/C=C/c1ccc2c(c1)OCCO2)c1ccc(O)cc1,36.6% (active)
21,CCC(C)Cn1c(O)cc2nn(-c3nc4ccccc4s3)c(=O)c-2c1C (centres undefined),3.42%
22,CN(C(=O)CC1C(=O)NCCN1Cc1ccc(F)cc1Cl)C1CCCCC1 (centres undefined),-2.54%
23,Cc1ccc(S(=O)(=O)/N=C(\N)c2ccc(F)cc2)cc1,6.04%
24,O=C(COc1cc(Cl)c(Cl)cc1Cl)NC(=O)NC1CCCC1,-3.88%

row,SMILES,max response
1,CCCCOC(=O)Nc1nccs1,18.8%
2,O=C(CC1C(=O)NCCN1CC(c1ccccc1)c1ccccc1)NCC1CCOCC1 (centres undefined),-4.31%
3,O=C(NCCNc1ccccc1[N+](=O)[O-])c1ccccc1F,46.4% (active)
4,CC1CC(C)CN(CCOc2cccc3ccccc23)C1 (centres undefined),-3.88%
5,COC1=C(N2CCOCC2)C(=O)c2ccccc2C1=O,0.793%
6,CC(=O)NCCC(=O)Nc1nc(C)c(Cc2ccc3c(c2)OCO3)s1,11.6%
7,COC(=O)c1ccc(CSc2nc3cc(Cl)ccc3o2)cc1,-2.59%
8,NC(=O)COc1ccc(C23CC4CC(CC(C4)C2)C3)cc1,32.3% (active)
9,CCCC(=O)Nc1c(O)c2ccccc2[nH]c1=O,-3.15%
10,Cc1ccccc1NC(=O)c1ccccc1,15.4% (active)
11,CCOc1ccc2c(c1)C(c1ccc(C)cc1)=NNC(c1ccc(C)cc1)=N2,54.8% (active)
12,CC(C)C(=O)Nc1c(C(=O)c2ccc(F)cc2)oc2ccccc12,-1.75%
13,O=C(Nc1ccccc1F)C1C2C=CC3(O2)C1C(=O)N(c1cccnc1)C3C(=O)NC1CCCCC1 (centres undefined),41.8% (active)
14,O=C(CN1CCCCCC1)Nc1ccc(S(=O)(=O)N2CCCCC2)cc1,-2.88%
15,CN1CCN(CCNC(=O)Nc2ccccc2[N+](=O)[O-])CC1,-3.83%
16,Cn1c(SCC(=O)N2CCCCC2)nc2c(c1=O)SCC2,9.54%
17,c1ccc(CCN2CN=C(Nc3nc4ccccc4o3)NC2)cc1,13.2%
18,CCOc1ccc(C(=O)Nc2nccs2)cc1[N+](=O)[O-],28.1% (active)
19,O=c1cc(-c2ccc(O)cc2)oc2c(-c3cc(-c4cc(=O)c5c(O)cc(O)cc5o4)ccc3O)c(O)ccc12,-11.1%
20,O=C(CCc1nnc(CCCCc2ccccc2)o1)NC(c1cccnc1)C(F)(F)F (centres undefined),-3.39%
21,COc1ccc(C)cc1-n1nnnc1SCC(=O)c1cc(C)n(Cc2ccco2)c1C,27.1%
22,O=C(Nc1cc(C(F)(F)F)ccc1Cl)c1cc(C2CC2)on1,-4.3%
23,Cc1cc(F)ccc1NC(=O)C(C)n1c2ccccc2c2nc(=O)cc(C)n21 (centres undefined),-0.783%
24,Cc1ccc(-c2noc(CC(c3ccccc3)c3ccccc3)n2)cc1,11%

row,SMILES,max response
1,C=CCNC(=O)c1ccc(C)c(Br)c1,5.91%
2,CC(=O)Nc1cccc(-c2nc3ccccc3s2)c1C,23.7% (active)
3,COc1ccc(Nc2ncnc3sc(C)cc23)cc1,41% (active)
4,COc1ccc(CN(C)Cc2nc3cc(OC)c(OC)cc3c(=O)[nH]2)c(OC)c1,-2.17%
5,CC(=O)Nc1ccc(N2CCOCC2)c(C(=O)Nc2cccc(C)c2)c1,-4.06%
6,COCCn1c(C)cc(C2=NNC(=Nc3ccc(F)cc3)SC2)c1C,31.2% (active)
7,Nc1ccc(S(=O)(=O)Nc2nccc(/C=C/c3ccc(Br)s3)n2)cc1,0.595%
8,COC(=O)/C=C\C(=O)Nc1cccc([N+](=O)[O-])c1,58% (active)
9,CN(CC(=O)Nc1ccccc1C(F)(F)F)C(=O)Cc1ccccc1F,-1.32%
10,CNC(=S)NNC(=O)c1sccc1OCc1ccccc1,-0.196%
11,CCOc1cccc2c1OC1(CCCCC1)N1N=C(c3cccnc3)CC21 (centres undefined),40.7% (active)
12,COc1ccc(/C(C)=N/N2CCOCC2)c(O)c1,26.7% (active)
13,COCCn1c(=NC(=O)c2ccccc2[N+](=O)[O-])sc2cc(S(C)(=O)=O)ccc21,25.9% (active)
14,COc1cc(NC(=O)CCS(=O)(=O)c2ccc3c(c2)oc(=O)n3C)cc(OC)c1,-9.36%
15,COCCCNc1nc2c(-c3cccc(C(F)(F)F)c3)nnn2c2ccccc12,-2.05%
16,O=C(Nc1ccc(Cl)cc1)Nc1ccc(C(=O)N2CCOCC2)cc1,15.1%
17,CC(C)(C)OC(=O)N/N=C/c1cn(-c2ccccc2)nc1-c1cccnc1,17%
18,COc1ccc(CCNC(=S)N2CCN(S(=O)(=O)c3ccc(Cl)cc3)CC2)cc1,-4.46%
19,Cc1cc(=O)[nH]c(S)c1C#N,-1.97%
20,C[C@H]1[C@H]2c3nc4ccccc4n3C[C@H]1ON2C1CCCCC1,2.13%
21,O=C(CSc1ccc(-c2ccc(Br)cc2)nn1)NCC1CCCO1 (centres undefined),-3.31%
22,CC(CN1CCOCC1)OC(=O)c1ccc(Cl)cc1Cl (centres undefined),20.3%
23,CC(=N\NC(=O)c1cc(Br)ccc1O)/C(=N/O)C(=O)Nc1ccccc1,23.2% (active)
24,CC(=O)NC1=NN(C(C)=O)C(C)(c2ccc(C)cc2)S1 (centres undefined),-3.23%

row,SMILES,max response
1,COc1ccc([N+](=O)[O-])cc1N(CC(O)Cn1nnc2ccccc21)S(=O)(=O)c1ccc(C)cc1 (centres undefined),10.2%
2,O=C(COC(=O)CNC(=O)c1ccccc1F)NCC(F)(F)F,-1.02%
3,COc1cc2c(cc1OC)C(c1ccccc1Br)NC(=O)C2 (centres undefined),2.36%
4,COc1ccc(NC(=O)C2COc3ccccc3O2)cc1 (centres undefined),41% (active)
5,COc1ccc(Cl)cc1-n1c(=S)sc2c(=O)n(-c3ccc(F)cc3)c(SCC(=O)O)nc21,0.929%
6,CN(C)c1ccc(Nc2c3c4c(cccc4n(C)c2=O)C(=O)c2ccccc2-3)cc1,3.88%
7,C/C(=N\NC(=O)CNC(=O)C(c1ccccc1)c1ccccc1)c1ccc(C)cc1,-6.41%
8,COc1ccc(CCNC(=O)CCc2cn(C)c3ccccc23)c(OC)c1,0.538%
9,OC(c1nc2ccc(F)cc2[nH]1)C(O)c1nc2ccc(F)cc2[nH]1 (centres undefined),-0.936%
10,COc1ccc(-c2cc(=O)oc3cc(OC(C)C(=O)NCC4CCC(C(=O)O)CC4)ccc23)cc1 (centres undefined),-2.31%
11,CC(=O)N1CCCc2cc(S(=O)(=O)N3CCCC(C(=O)NCc4ccc(Cl)cc4)C3)ccc21 (centres undefined),-1.26%
12,Cc1nnc2n1N=C(c1ccc3c(c1)NC(=O)CO3)CS2,-0.735%
13,Cc1cnc(NC(=O)CSc2nnc(-c3ccccc3)n2Cc2ccccc2)s1,-3.18%
14,NC(=O)c1ccc(N2CCOCC2)nc1,3.99%
15,Cc1ccc(Cl)cc1NC(=O)c1ccccn1,19.9% (active)
16,Cc1ccc([N+](=O)[O-])c(OCCCNCC(C)O)c1 (centres undefined),17.1%
17,CCC(=O)N1c2ccc(S(=O)(=O)NCc3ccco3)cc2CC1C (centres undefined),19.8%
18,CC(C)(C)c1ccc(/C=C/C(=O)Nc2ncccn2)cc1,65.3% (active)
19,COc1cccc(C(=O)NCCSc2ccc(Br)cc2)c1,3.16%
20,COc1ccc(NC(=O)C2CCN(S(=O)(=O)c3ccc4[nH]c(=O)oc4c3)CC2)c(OC)c1,-1.11%
21,Cc1nn2c3ccccc3nc2n(C)c1=O,-2.2%
22,O=C1N=C(N2CCCC2)S/C1=C\c1cccc(Br)c1,20.2% (active)
